High-throughput results (PubChem)
AddAB inh: less growth of phage-infected E. coli with AddAB | inhibition, % at 11.9 µM | E. coli expressing H. pylori AddAB, absorbance growth | AID 435030 | hit rate 0.29% among 330,000; in the data active = inhibition above about 12%;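 also: 0% = vehicle wells of infected cells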
E coli growth-1: reduces bacterial viability in AddAB counter-screen; E. coli V3065 growth, OD600 absorbance, 18 h; inhibition, % at 11.9 µM; hit rate 0.27% among 330,000; AID 449728;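 active = inhibition above the campaign's mean inhibition across all tested compounds plus 3 SD, cut at about 9.9% in these data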;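 also: uninfected addAB+ strain grown without phage in ampicillin broth; 0% = DMSO wells and 100% = ciprofloxacin 0.95 µg/ml wells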
phage Ecoli inh: E. coli growth loss with phage present; growth absorbance; inhibition, % at 11.9 µM; hit rate 0.26% among 360,000; AID 651602; in the data active = inhibition above about 11%
Tat transport: inhibitors of E. coli Tat protein transport; E. coli MC4100 TorA-mCherry Tat export, fluorescence; inhibition, % at 10 µM; hit rate 0.036% among 340,000; AID 488895;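 active = mean replicate inhibition at least 50% and at least half of replicates individually reaching 50%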;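 also: exported cargo escapes ClpAP degradation while cytoplasmic cargo is degraded and loses fluorescence; 0% = median of neutral control wells and 100% = median of NaSCN control wells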
E coli growth-2: inhibitors of Escherichia coli growth; OD600, 23 h; hits give low values; OD600 absorbance (test concentration not listed); hit rate 0.21% among 330,000; AID 1053175;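 active = OD600 absorbance below the run mean of sample wells minus 3.6 SD, in any replicate, cut at about 0.56 in these data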
RecBCD conf: growth loss of phage-infected V66 E. coli, RecBCD confirmation screen; E. coli V66 + T4 2- phage, growth OD; shares compounds with phage Ecoli inh; hit rate 45% among 890; inhibition, % at 11.9 µM; AID 651982;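 active = mean inhibition over triplicates exceeding the hit threshold derived in the original primary screen, cut at about 11% in these data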
Ecoli viability: inhibits E. coli viability, flagging RecBCD hits as nonselective; hit rate 29% among 890; inhibition, % at 11.9 µM; AID 651983; shares compounds with phage Ecoli inh; absorbance (OD) growth; in the data active = inhibition above about 20%;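 also: E. coli strain V66 grown with compound alone and no phage infection; 0% = bacteria with DMSO vehicle only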
AddAB counter: growth loss of phage-infected AddAB E. coli, RecBCD counter-screen | hit rate 45% among 890 | inhibition, % at 11.9 µM | E. coli expressing H. pylori AddAB + T4 phage, OD growth; gene 2 mutant T4, recBCD-deleted host | AID 651984 | shares compounds with phage Ecoli inh;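 active = mean inhibition above the solvent-only control wells' mean plus 3 SD, cut at about 22% in these data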;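 also: higher means less bacterial growth from phage killing when AddAB is blocked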
Numbers without * were called inactive. An excerpt weighted towards active compounds, which were near 0.5% of everything screened.

What do the screens show for `COc1ccc(-[n+]2c(C)cc(/C=C3\Sc4ccccc4N3C)cc2C)cc1`?
AddAB inh: 26.6*; E coli growth-1: 25.6*; phage Ecoli inh: 22.4*; Tat transport: 67.4*; E coli growth-2: 0.353*; RecBCD conf: 20.2*; Ecoli viability: 17.2; AddAB counter: 47.5*

Results for Cc1ccc(-c2cnc(NCc3cc4c(cc3[N+](=O)[O-])OCO4)n2C)cc1C ?
AddAB inh: 10.1; E coli growth-1: 8.5; phage Ecoli inh: 11.2*; Tat transport: -39.0; E coli growth-2: 0.563; RecBCD conf: 7.4; Ecoli viability: 11.7; AddAB counter: 8.9

How did O=C(NNC(=O)c1cc(Cl)ccc1O)c1ccc(NS(=O)(=O)c2cccs2)cc1 do in these assays?
AddAB inh: 4.9; E coli growth-1: 1.9; phage Ecoli inh: 11.1*; Tat transport: -20.2; E coli growth-2: 0.674; RecBCD conf: 3.5; Ecoli viability: 2.8; AddAB counter: 2.0

How did COc1ccc2cc(C(=O)C3CCCN(C(=O)c4snnc4C)C3)ccc2c1 (stereo not drawn) do in these assays?
AddAB inh: -3.2; E coli growth-1: -1.3; phage Ecoli inh: -0.9; Tat transport: 2.6; E coli growth-2: 0.695

How did CN(C1CCCCC1)S(=O)(=O)c1ccc(NC(=O)c2ccc(Br)o2)cc1 do in these assays?
AddAB inh: 2.1; E coli growth-1: -0.4; phage Ecoli inh: 3.7; Tat transport: 6.0; E coli growth-2: 0.742

What do the screens show for `O=[N+]([O-])c1ccc(OCc2cn(C(CO)c3ccccc3)nn2)c(Br)c1` (stereo not drawn)?
E coli growth-2: 0.608

Results for Cc1ccc(NC(=S)NC(NC(=O)c2ccco2)C(Cl)(Cl)Cl)cc1 (stereo not drawn) ?
AddAB inh: 11.7; E coli growth-1: 11.2*; phage Ecoli inh: 14.3*; Tat transport: 1.6; E coli growth-2: 0.61; RecBCD conf: 9.0; Ecoli viability: 11.5; AddAB counter: 14.4

Results for COc1ccc(C(=O)NC(=S)NNC(=O)c2ccco2)cc1 ?
AddAB inh: 0.4; E coli growth-1: -4.2; phage Ecoli inh: -5.5; Tat transport: -1.2; E coli growth-2: 0.644

How did CN(C)c1ccc(NC(=O)Cn2cc3c(n2)CCCC3)cc1 do in these assays?
AddAB inh: 0.2; E coli growth-1: -3.3; phage Ecoli inh: 12.8*; Tat transport: 8.0; E coli growth-2: 0.77; RecBCD conf: -0.2; Ecoli viability: -0.9; AddAB counter: 3.7

How did O=C(CNC(=O)c1[nH]cnc1C(=O)NC(Cc1ccccc1)C(=O)OCc1ccccc1)OCc1ccccc1 (stereo not drawn) do in these assays?
E coli growth-2: 0.721

Results for COc1ccc(C(=O)Nc2ccc(S(=O)(=O)N3CCOCC3)cc2)cc1 ?
AddAB inh: 3.0; E coli growth-1: 1.4; phage Ecoli inh: 12.4*; E coli growth-2: 0.647; RecBCD conf: -0.2; Ecoli viability: -0.4; AddAB counter: -1.6

Results for O=C1c2ccccc2NC(c2ccc(-c3cccc(F)c3)o2)N1O (stereo not drawn) ?
AddAB inh: 8.9; E coli growth-1: 9.0; phage Ecoli inh: 12.3*; Tat transport: 2.9; E coli growth-2: 0.658; RecBCD conf: 3.4; Ecoli viability: 3.9; AddAB counter: 4.5

Results for C(=C\c1ccco1)/c1nc2ccccc2[nH]1 ?
AddAB inh: 6.6; E coli growth-1: 2.3; phage Ecoli inh: 9.8; Tat transport: -28.8; E coli growth-2: 0.572

How did Cc1ccc(CC(=O)Nc2ncc([N+](=O)[O-])s2)cc1 do in these assays?
AddAB inh: 6.3; E coli growth-1: 8.8; phage Ecoli inh: 12.8*; Tat transport: -15.1; E coli growth-2: 0.557; RecBCD conf: 8.8; Ecoli viability: 9.2; AddAB counter: -2.5

How did CC(NC(=O)OCc1ccccc1)c1nnc(C(Cc2ccccc2)NC(=O)OC(C)(C)C)o1 (stereo not drawn) do in these assays?
E coli growth-2: 0.67

What do the screens show for `CCCCOc1ccc(C(=O)NNC(=S)NC(=O)CC)cc1`?
AddAB inh: -6.7; E coli growth-1: -4.6; Tat transport: 1.5; E coli growth-2: 0.557

How did CCN1C(=O)C(=CN2CCN(C)CC2)SC1=S do in these assays?
E coli growth-2: 0.685

How did CC(=NNC(=O)c1cccnc1)c1ccc(-n2ccnc2)cc1 do in these assays?
E coli growth-2: 0.68

How did COc1ccccc1NC(=O)NNC(=O)c1ccc2ccccc2c1O do in these assays?
phage Ecoli inh: 11.1*; Tat transport: 0.0; E coli growth-2: 0.677; RecBCD conf: 8.8; Ecoli viability: 9.7; AddAB counter: 7.8

What do the screens show for `C=CCc1cccc(/C=N/NC(=O)CCCNc2ccc(C)cc2)c1O`?
AddAB inh: -0.5; E coli growth-1: 2.0; phage Ecoli inh: 12.1*; Tat transport: 7.7; RecBCD conf: 1.2; Ecoli viability: 3.1; AddAB counter: 4.6

How did Cc1ccc(NC(=O)c2cc(S(=O)(=O)N3CCOCC3)cn2C)cc1F do in these assays?
AddAB inh: 1.5; E coli growth-1: 1.1; phage Ecoli inh: 28.9*; Tat transport: -9.8; E coli growth-2: 0.725; RecBCD conf: -3.1; Ecoli viability: -2.7; AddAB counter: -8.4

Results for O=C(NC=NOCc1ccc(Cl)cc1Cl)NOCc1c(Cl)cccc1Cl ?
E coli growth-2: 0.75

What do the screens show for `CN(C)Cc1c(C(=O)NN=Cc2ccc(OCc3c(F)cccc3Cl)cc2)nnn1-c1nonc1N`?
E coli growth-2: 0.65

How did CC(C)COc1ccc(C(O)=C2C(=O)C(=O)N(CCN(C)C)C2c2ccncc2)cc1 (stereo not drawn) do in these assays?
E coli growth-2: 0.692

What do the screens show for `Cc1noc(C)c1NC(=O)Nc1ccc2c(c1)C(=O)N(C(C)CO)CC(C)C(CN(C)S(=O)(=O)c1ccc(F)cc1)O2` (stereo not drawn)?
E coli growth-2: 0.669

What do the screens show for `O=C(NC(Cc1ccccc1)C(=O)O)C(=Cc1ccccc1)NC(=O)c1cccc(Br)c1` (stereo not drawn)?
E coli growth-2: 0.647

How did Cc1ccc(N(C)C)cc1 do in these assays?
phage Ecoli inh: 2.4

What do the screens show for `CN(C(=O)c1cc(COc2ccc(F)c(F)c2)on1)C1CCOC1` (stereo not drawn)?
AddAB inh: -10.8; E coli growth-1: 0.3; phage Ecoli inh: 11.2*; Tat transport: -5.5; E coli growth-2: 0.65; RecBCD conf: -0.8; Ecoli viability: -0.8; AddAB counter: 3.5

Results for CC(=O)n1cc(C=NNC(N)=S)c2ccccc21 ?
E coli growth-2: 0.71

How did CCC(C)NC(=O)C1c2ccccc2C(=O)N1Cc1cc(OC)ccc1OC (stereo not drawn) do in these assays?
AddAB inh: -0.5; E coli growth-1: 1.4; phage Ecoli inh: 14.1*; Tat transport: 2.9; E coli growth-2: 0.72; RecBCD conf: 1.3; Ecoli viability: 0.7; AddAB counter: 3.0
